Data published in PubChem BioAssay AID1159580 (chemical genetic matrix, 2015).
Values joined by “and” are separate entries in the source; they are usually repeats but may differ in a detail not shown here. Equal entries are not always repeated. Out of some 5,500 compounds screened, about 2,000 (36%) were called active. Not shown: some 18% with an inconclusive outcome. No stated cut-off is given here; in the data, active means normalized growth mostly below about 0.91 (no sharp cut-off); inconclusive means no clear call, values can overlap the other calls; inactive means mostly above about 0.92. The list shows a part of the results.

Test: chemical genetic growth profiling, strain panel (AID 1159580);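 further: tested at 20 µM; growth read once vehicle control cultures reached saturation at 30 °C; 1 = growth at the plate median or of vehicle wells; lower values mean less growth of the strain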
Details: S. cerevisiae deletion strains, growth OD

Measured: normalized growth

CN(C)[C@@H]1C(=O)C(C(N)=O)=C(O)[C@@]2(O)C(=O)C3=C(O)c4c(O)ccc(Cl)c4[C@@H](O)[C@H]3C[C@@H]12
inactive: locus YAL013W, strain DEP1, hits give low values 1 | locus YAL021C, strain ccr4, hits give low values 0.971 | locus YAL026C, strain drs2, hits give low values 1 | locus YAL030W, strain snc1, hits give low values 0.984 | locus YBL061C, strain skt5, hits give low values 0.98 | locus YBR009C, strain hhf1, hits give low values 1.04 | locus YBR021W, strain FUR4, hits give low values 0.945 | locus YBR023C, strain chs3, hits give low values 0.982 | locus YBR171W, strain sec66, hits give low values 0.978 | locus YBR229C, strain ROT2, hits give low values 1 | locus YBR231C, strain swc5, hits give low values 0.991 | locus YBR279W, strain paf1, hits give low values 0.994 | locus YCL011C, strain gbp2, hits give low values 1.06 | locus YCL016C, strain dcc1, hits give low values 0.964 | locus YCL029C, strain bik1, hits give low values 0.992 | locus YCL061C, strain MRC1, hits give low values 0.992 | locus YCL069W, strain vba3, hits give low values 0.997 | locus YCR088W, strain abp1, hits give low values 0.993 | locus YDL005C, strain med2, hits give low values 0.983 | locus YDL035C, strain GPR1, hits give low values 1.01 | locus YDL040C, strain nat1, hits give low values 0.992 | locus YDL074C, strain BRE1, hits give low values 0.994 | locus YDL101C, strain DUN1, hits give low values 1 | locus YDL134C, strain PPH21, hits give low values 1 | locus YDL185W, strain tfp1, hits give low values 0.984 | locus YDL192W, strain arf1, hits give low values 0.982 | locus YDR001C, strain nth1, hits give low values 0.977 | locus YDR069C, strain doa4, hits give low values 0.969 | locus YDR101C, strain arx1, hits give low values 0.999 | locus YDR137W, strain rgp1, hits give low values 0.921 | locus YDR159W, strain sac3, hits give low values 1.06 | locus YDR162C, strain NBP2, hits give low values 1.02 | locus YDR195W, strain ref2 1 | locus YDR297W, strain sur2, hits give low values 0.979 | locus YDR318W, strain mcm21, hits give low values 0.997 | locus YDR334W, strain swr1, hits give low values 0.95 | locus YDR335W, strain msn5, hits give low values 0.98 | locus YDR388W, hits give low values 0.983 | locus YDR392W, strain spt3, hits give low values 0.854 | locus YDR502C, strain sam2, hits give low values 0.981 | locus YEL003W, strain gim4, hits give low values 0.98 | locus YEL037C, strain rad23, hits give low values 0.99 | locus YEL061C, strain CIN8 (second series), hits give low values 0.988 | locus YEL061C, strain CIN8, hits give low values 1 | locus YER015W, strain faa2, hits give low values 0.988 | locus YER016W, strain bim1, hits give low values 0.994 | locus YER110C, hits give low values 0.98 | locus YER111C, strain swi4, hits give low values 0.994 | locus YER155C, strain BEM2 (second series), hits give low values 0.932 | locus YER155C, strain BEM2, hits give low values 1.01 | locus YER167W, strain BCK2, hits give low values 1.01 | locus YFR010W, strain ubp6, hits give low values 0.991 | locus YGL078C, strain dbp3, hits give low values 0.988 | locus YGL086W, strain mad1, hits give low values 0.986 | locus YGL167C, strain pmr1, hits give low values 0.988 | locus YGL173C, strain kem1, hits give low values 0.985 | locus YGL227W, strain vid30, hits give low values 0.982 | locus YGL240W, strain doc1, hits give low values 0.95 | locus YGL248W, strain PDE1, hits give low values 0.988 | locus YGL253W, strain hxk2, hits give low values 0.981 | locus YGR078C, strain PAC10, hits give low values 0.989 | locus YGR135W, strain pre9, hits give low values 0.974 | locus YGR252W, strain gcn5, hits give low values 0.879 | locus YHR013C, strain ard1, hits give low values 0.973 | locus YHR027C, strain rpn1, hits give low values 0.965 | locus YHR030C, strain SLT2, hits give low values 1 and 1.02 | locus YHR079C, strain IRE1 (second series), hits give low values 0.976 | locus YHR079C, strain IRE1, hits give low values 1.04 | locus YHR094C, strain hxt1, hits give low values 0.981 | locus YHR129C, strain ARP1, hits give low values 1.01 | locus YHR142W, strain chs7, hits give low values 0.981 | locus YHR200W, strain rpn10, hits give low values 0.987 | locus YIL066C, strain RNR3, hits give low values 1.01 | locus YIL073C, strain SPO22, hits give low values 0.992 | locus YIL125W, strain kgd1, hits give low values 0.983 | locus YIR030C, strain dcg1, hits give low values 0.98 | locus YJL092W, strain hpr5, hits give low values 0.987 | locus YJL095W, strain BCK1 (second series), hits give low values 0.98 | locus YJL095W, strain BCK1, hits give low values 0.998 and 1.03 | locus YJL115W, strain asf1, hits give low values 0.98 | locus YJL129C, strain trk1, hits give low values 0.984 | locus YJL134W, strain LCB3, hits give low values 1 | locus YJL154C, strain vps35, hits give low values 0.976 | locus YJL164C, strain tpk1, hits give low values 1 | locus YJL166W, strain qcr8, hits give low values 0.93 | locus YJL168C, strain set2, hits give low values 0.983 | locus YJL187C, strain SWE1 (second series), hits give low values 0.995 | locus YJL187C, strain SWE1, hits give low values 0.988 | locus YJR043C, strain POL32, hits give low values 0.984 | locus YJR066W, strain TOR1, hits give low values 0.97 | locus YKL009W, strain mrt4, hits give low values 1 | locus YKL068W, hits give low values 0.986 | locus YKL085W, strain MDH1 (second series), hits give low values 0.975 | locus YKL085W, strain MDH1, hits give low values 0.975 | locus YKL160W, strain elf1, hits give low values 0.93 | locus YKL190W, strain CNB1, hits give low values 1 | locus YKR001C, strain vps1, hits give low values 0.976 | locus YKR026C, strain gcn3, hits give low values 0.998 | locus YKR091W, strain srl3, hits give low values 0.98 | locus YLL001W, strain dnm1, hits give low values 0.921 | locus YLL026W, hits give low values 0.983 | locus YLL041C, strain sdh2, hits give low values 0.993 | locus YLR027C, strain aat2, hits give low values 1.01 | locus YLR039C, strain RIC1, hits give low values 0.995 | locus YLR058C, strain SHM2, hits give low values 0.998 | locus YLR102C, strain apc9, hits give low values 0.981 | locus YLR113W, strain HOG1, hits give low values 1.03 | locus YLR221C, strain rsa3, hits give low values 0.956 | locus YLR258W, strain gsy2, hits give low values 0.992 | locus YLR262C, strain YPT6 (second series), hits give low values 0.938 | locus YLR262C, strain YPT6, hits give low values 1.01 | locus YLR268W, strain sec22, hits give low values 0.954 | locus YLR320W, strain mms22, hits give low values 0.947 | locus YLR330W, strain CHS5, hits give low values 1.01 | locus YLR342W, strain FKS1 (second series), hits give low values 0.952 | locus YLR342W, strain FKS1, hits give low values 0.99 | locus YLR357W, strain rsc2, hits give low values 0.93 | locus YLR370C, strain arc18, hits give low values 0.979 | locus YLR371W, strain rom2, hits give low values 0.976 | locus YLR384C, strain iki3, hits give low values 0.975 | locus YLR418C, strain cdc73, hits give low values 0.939 | locus YML016C, strain PPZ1, hits give low values 0.999 | locus YML032C, strain rad52, hits give low values 0.988 | locus YML120C, strain ndi1, hits give low values 0.928 | locus YML124C, strain tub3, hits give low values 0.982 | locus YMR058W, strain fet3, hits give low values 0.934 | locus YMR078C, strain ctf18, hits give low values 0.982 | locus YMR125W, strain sto1, hits give low values 0.918 | locus YMR129W, hits give low values 0.989 | locus YMR205C, strain PFK2, hits give low values 0.938 | locus YMR223W, strain ubp8, hits give low values 0.977 | locus YMR231W, strain pep5, hits give low values 0.991 | locus YMR307W, strain GAS1, hits give low values 1.02 | locus YNL067W, strain RPL9B, hits give low values 0.997 | locus YNL071W, strain lat1, hits give low values 0.992 | locus YNL128W, strain TEP1, hits give low values 1.01 | locus YNL183C, strain NPR1, hits give low values 0.966 | locus YNL209W, strain ssb2, hits give low values 0.975 | locus YNL233W, strain BNI4, hits give low values 0.993 | locus YNL248C, strain rpa49, hits give low values 0.956 | locus YNL250W, strain rad50, hits give low values 0.99 | locus YNL271C, strain bni1, hits give low values 0.983 | locus YNL298W, strain CLA4, hits give low values 0.993 | locus YNL307C, strain MCK1, hits give low values 0.994 | locus YNL322C, strain KRE1 (second series), hits give low values 0.98 | locus YNL322C, strain KRE1, hits give low values 0.999 | locus YNR049C, strain mso1, hits give low values 0.978 | locus YNR052C, strain pop2, hits give low values 0.998 | locus YOL012C, strain htz1 0.761 | locus YOL147C, strain pex11, hits give low values 0.983 | locus YOR001W, strain rrp6, hits give low values 1.05 | locus YOR061W, strain CKA2, hits give low values 1 | locus YOR069W, strain VPS5, hits give low values 1 | locus YOR070C, strain gyp1, hits give low values 1.01 | locus YOR080W, strain dia2, hits give low values 0.981 | locus YOR083W, strain WHI5, hits give low values 0.941 | locus YOR106W, strain vam3, hits give low values 0.942 | locus YOR136W, strain idh2, hits give low values 0.979 | locus YOR144C, strain elg1, hits give low values 0.986 | locus YOR184W, strain ser1, hits give low values 0.995 | locus YOR231W, strain MKK1, hits give low values 1.04 | locus YOR265W, strain rbl2, hits give low values 0.982 | locus YOR270C, strain vph1, hits give low values 0.966 | locus YOR290C, strain snf2, hits give low values 0.958 | locus YOR316C, strain cot1, hits give low values 0.982 | locus YPL051W, strain arl3, hits give low values 0.973 | locus YPL055C, strain LGE1, hits give low values 0.992 | locus YPL078C, strain atp4, hits give low values 0.934 | locus YPL106C, strain sse1, hits give low values 0.911 | locus YPL240C, strain hsp82, hits give low values 0.993 | locus YPL256C, strain CLN2, hits give low values 1.02 | locus YPR119W, strain clb2, hits give low values 0.983 | locus YPR141C, strain kar3, hits give low values 0.981 | locus YPR163C, strain tif3, hits give low values 0.98 | locus YPR167C, strain met16, hits give low values 0.985 | strain wtn01, hits give low values 0.955
